High-throughput results: PubChem, National Center for Advancing Translational Sciences (NCATS)
HT1080 IDH1KD tx: toxicity to HT-1080 IDH1 knockdown cells (counter line); HT-1080 IDH1 knockdown viability, ATP luminescence, 48 h; AID 686971; Potency, µM (doses to about 46.1 µM), hits mostly cytotoxic; 360,000 compounds, 2% hits
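Using the IDH1-knockdown HT-1080 line run in the same batch and compound series as the NT line, viability after 48 h at 37 °C was determined by CellTiter-Glo luminescence and expressed as % activity.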
MCF10A rerep: induces DNA re-replication in MCF 10a normal breast cells. MCF 10A DNA re-replication, Hoechst nuclear intensity, 48 h. Potency, µM (titrated, usually from 46.1 µM), most hits filed as activators. 350,000 compounds, 2.9% hits; further: nearly all actives have a fitted effect of over 50% in size
HT1080-NT tox: kills 2HG-producing HT-1080-NT fibrosarcoma cells; HT-1080-NT fibrosarcoma viability, CellTiter-Glo ATP luminescence, 48 h; Potency, µM (top dose mostly 46.1 µM), usual class: cytotoxic; 360,000 compounds, 1.6% hits;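 further: NT is the 2HG producing partner of a matched IDH1 knockdown line; nearly all actives have a fitted effect of over 55% in size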
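Viability of the 2HG-overproducing fibrosarcoma line after 48 hours of compound exposure at 37 degrees C was determined by luminescence with CellTiter-Glo, and concentration-effect curves were then fitted and categorized.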
KB-V1 MDR tox: KB-V1 MDR subline cytotoxicity; KB-V1 MDR cells viability, CellTiter-Glo, 72 h; Potency, µM (top dose mostly 46.1 µM), most hits filed as cytotoxic; 400,000 compounds, 3.4% hits; AID 1347076; further: nearly all actives have a fitted effect of over 60% in size
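Cytotoxicity toward P-gp-expressing KB-V1 cells was determined as loss of CellTiter-Glo luminescence after 72 h at 37 degrees C. Compounds were tested in quantitative HTS format across a concentration range, with curves fitted to normalized data.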
KB-3-1 cytotox: kills parental KB-3-1 adenocarcinoma cells | 400,000 compounds, 1.4% hits | KB-3-1 viability, CellTiter-Glo ATP luminescence, 72 h | Potency, µM (doses to about 46.1 µM), actives largely listed as cytotoxic; further: nearly all actives have a fitted effect of over 60% in size
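Using CellTiter-Glo luminescence, growth of non-resistant KB-3-1 adenocarcinoma cells is assessed 72 h after pin-tool compound addition at 37 °C. Normalized responses across the concentration series yield fitted curves.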
SW480 rereplic: inducers of DNA re-replication in SW480 colon cancer cells. SW480 DNA re-replication, Hoechst DNA content imaging, 48 h. Potency, µM (titrated, usually from 46.1 µM), most hits filed as activators. 340,000 compounds, 1.8% hits; further: nearly all actives have a fitted effect of over 55% in size
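Per well, 250 cells were exposed to pinned compound for 48 hr. Nuclear DNA was visualised with Hoechst (40 min, 37 C) and total object intensity recorded by fluorescence scanning.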
A number is an active result; n = inactive; u = inconclusive; x = no result shown; ! = not active in a repeat; [ ] = remark or other dose. Hits are enriched below; roughly 8% of the tested compounds scored in any of these assays. The call rests on the fitted dose curve; in most records, active means well fitted curve in the direction sought with a large enough effect; inconclusive means small, poorly fitted or top-dose-only effect, or another doubt; inactive means no such curve, though single readings can be large; an effect the other way counts as inactive or inconclusive.

SMILES	HT1080 IDH1KD tx	MCF10A rerep	HT1080-NT tox	KB-V1 MDR tox	KB-3-1 cytotox	SW480 rereplic
Cc1ccc(S(=O)(=O)c2cc3c(=O)n4ccccc4nc3n(C)c2=N)cc1C	n	4.1µM	n	n	n	n
CO[C@H]1/C=C\O[C@@]2(C)Oc3c(C)c(O)c4c(O)c(c(C=NN5CCN(C6CCCC6)CC5)c(O)c4c3C2=O)NC(=O)C(C)=CC=C[C@H](C)[C@H](O)[C@@H](C)[C@@H](O)[C@@H](C)[C@H](OC(C)=O)[C@H]1C	x	x	x	n	n	x
CCn1c2ccccc2c2cc(NC(=O)COc3ccccc3OC)ccc21	16.4µM	5.8µM	u	6.51µM	4.61µM	14.6µM
Cc1cc(/C=C2\SC(=S)NC2=O)c(C)n1-c1ccc(O)cc1	u	u	u	n	u	n
Cc1cccc(-c2noc(CN(C(=O)c3ccc4c(c3)OCO4)C(C)C)n2)c1	n	n	n	n	n	n
CCN(CC)CCNC(=O)c1ccc2c(c1NCCO)C(=O)c1ccccc1C2=O	u	n	u	7.31µM	u	u
O=C(CSc1nc2c([nH]c3ccccc32)c(=O)n1-c1ccccc1F)Nc1cccc(C(F)(F)F)c1	x	x	x	u	15µM	x
C=C1C(=O)O[C@@H]2[C@@H]1CC/C(C)=C\CC[C@@]1(C)O[C@H]21	x	12µM	x	x	x	n
CSc1ccccc1-c1n[nH]c(=S)o1	n	n	n	n	n	n
Cc1[nH][nH]c(=O)c1C(c1ccc(-c2cccc(Cl)c2)o1)c1c(C)[nH][nH]c1=O	n	18.4µM	u	n	n	n
O=C(Nc1ccc(Cc2ccncc2)cc1)C1CCC(N2C(=O)C3CC=CCC3C2=O)CC1 (stereo not given)	n	n	n	14.6µM	n	n
O=C(Nc1ccccc1N1CCCCC1)c1ccc(F)cc1	n	n	n	n	n	n
O=C(NCc1ccncc1)C12CC3CC(CC(Cl)(C3)C1)C2	n	u	n	n	n	n
S=C(Nc1ccc(Cl)c(Cl)c1)NC1CCCCC1	u	n	10µM	16µM	18µM	3.3µM
Cn1c(C(=O)NCCC2=CCCCC2)cc2c(=O)n3ccccc3nc21	n	n	u	n	n	n
O=C(c1ccc(Cl)c(S(=O)(=O)N2CCCC2)c1)N1CCN(c2ccccn2)CC1	n	n	n	n	n	n
COc1ccc2c(c1)OC[C@H]1[C@H]2N2C(=O)c3ccc(C)cc3NC(=O)[C@@]2(C)[C@H]1c1ccccc1	u	n	n	n	n	n
CCCN(C(=O)c1cc2c(s1)-c1c(C)cccc1OC2)c1ccc(OCC)cc1	x	x	x	n	n	x
CCOC(=O)COc1ccc(C)cc1C(=O)c1ccn2nc(-c3ccc(C)cc3)cc2n1	x	x	x	n	n	x
O=[N+]([O-])c1ccc(N=Nc2ccc(O)c3ccccc23)cc1	u	u	26µM	15µM	u	u
Cn1c(SCc2cc(=O)n3cc(Br)ccc3n2)nnc1C1COc2ccccc2O1 (stereo not given)	n	n	n	12µM	n	n
CCCCNC(=O)Cn1cnc([N+](=O)[O-])n1	n	n	n	u	n	7.3µM
Cc1nn(CC(=O)Nc2ccc3c(c2)CCC3)c(C)c1[N+](=O)[O-]	n	n	n	18.4µM	n	n
OC(COC(c1ccc(Cl)cc1)c1ccc(Cl)cc1)CN1CCN(c2ccccn2)CC1 (stereo not given)	u	u	u	u	18.4µM	u
Fc1ccc(C(c2ccc(F)cc2)N2CCN(CC=Cc3ccccc3)CC2)cc1	x	u	x	x	x	n
SMILES	HT1080 IDH1KD tx	MCF10A rerep	HT1080-NT tox	KB-V1 MDR tox	KB-3-1 cytotox	SW480 rereplic
CSc1nn(Cc2ccc(F)cc2)c(N(C(C)=O)C(C)=O)c1S(=O)(=O)c1ccccc1	x	x	x	n	n	x
Cn1nc(NC(=O)C(F)(F)F)c2ncc(-c3ccccc3)nc21	n	x	n	18µM	n	x
COc1ccc(Cc2noc(CN3CCC(c4ccncc4)CC3)n2)cc1OC	u	n	n	18µM	u	n
O=C(NN=C1CCCC1)c1[nH]c2ccc(Br)cc2c1-c1ccccc1	5.8µM	u	8.2µM	n	n	u
COc1ccc(CNC(=O)CCn2cccn2)cc1	x	x	x	n	n	x
CC(OC(=O)c1cc(O)c2ccccc2c1O)C(=O)Nc1ccc(C(N)=O)cc1 (stereo not given)	u	u	16.4µM	n	n	n
O=C(CSc1nc2ccccc2c(=O)n1-c1ccccc1)N/N=C/C=C/c1ccccc1[N+](=O)[O-]	n	4.61µM	n	n	n	n
COc1ccc(CCNC(=O)c2c(C)oc3ncn(CC(C)C)c(=O)c23)c(OC)c1	x	x	x	n	n	x
CC(=O)c1cccc(NC(=S)NC(=O)c2ccc(C)cc2)c1	n	n	n	u	n	n
COc1ccc(NS(=O)(=O)c2cc(C(=O)O)ccc2C)cc1	n[9.24 µM]	n	n	n	n	n
COc1ccc(-c2ccc(CCC(=O)O)n2CC(C)C)cc1	u	u	u	n	u	9.2µM
CC(C)(C)/C(O)=C/c1nc2ccccc2[nH]c1=O	n	n	n	n	n	n
Cc1ccc(C)c(OCC(=O)O/N=C(\N)c2ccccn2)c1	n	10µM	n	n	n	n
Cc1[nH]nc2ncc(C(=O)c3cc(F)ccc3O)cc12	n	n	n	8.2µM	u	u
O=C1C=CC(=O)N1CCNc1ncc(C(F)(F)F)cc1Cl	23µM	5.8µM	u	u	u	8.2µM
O=[N+]([O-])c1ccc(N2CCN(c3ccc(O)cc3)CC2)cn1	u	n	u	u	n	n
COc1ccc(S(=O)(=O)n2ccc(-c3ccc4c(c3)CCC(C)(C)O4)n2)cc1	u	u	n	12µM	n	u
N#Cc1ccc(NC(=O)COCc2cc(-c3ccc(F)cc3)on2)cc1	x	x	x	u	n	x
O=C1C=C(Nc2ccc(Cl)cc2)CC(c2ccccc2)C1 (stereo not given)	9.2µM	16µM	12µM	u	u	u
CN(c1ccc(C(=O)N2CCN(Cc3ccc4c(c3)OCO4)CC2)cc1)S(=O)(=O)c1ccccc1	n	n	n	n	n	n
CCOC(=O)c1c(N)sc2c1CCN(Cc1ccccc1)C2	x	u	x	n	14.6µM!	n
